For part of these data: Results with a measured potency or affinity are listed apart.
What was measured:
Design in all cases: scale not given: direction of the effect not stated beside the values
[1] = target: Protein translocase subunit SecA (Escherichia coli (strain K12)) (UniProt P10408); assay: Assay to Identify E. coli SecA ATPase Inhibitors; assay type: functional; settings: 30 µM
[2] = target: T1, Ubiquitin-activating enzyme e1, putative (Leishmania donovani (strain BPK282A1)) (UniProt E9BSI1); assay: Leishmania donovani Ubiquitin Activating Enzyme (LdE1); assay type: functional; settings: 30 µM
T1 sequence (whole entry): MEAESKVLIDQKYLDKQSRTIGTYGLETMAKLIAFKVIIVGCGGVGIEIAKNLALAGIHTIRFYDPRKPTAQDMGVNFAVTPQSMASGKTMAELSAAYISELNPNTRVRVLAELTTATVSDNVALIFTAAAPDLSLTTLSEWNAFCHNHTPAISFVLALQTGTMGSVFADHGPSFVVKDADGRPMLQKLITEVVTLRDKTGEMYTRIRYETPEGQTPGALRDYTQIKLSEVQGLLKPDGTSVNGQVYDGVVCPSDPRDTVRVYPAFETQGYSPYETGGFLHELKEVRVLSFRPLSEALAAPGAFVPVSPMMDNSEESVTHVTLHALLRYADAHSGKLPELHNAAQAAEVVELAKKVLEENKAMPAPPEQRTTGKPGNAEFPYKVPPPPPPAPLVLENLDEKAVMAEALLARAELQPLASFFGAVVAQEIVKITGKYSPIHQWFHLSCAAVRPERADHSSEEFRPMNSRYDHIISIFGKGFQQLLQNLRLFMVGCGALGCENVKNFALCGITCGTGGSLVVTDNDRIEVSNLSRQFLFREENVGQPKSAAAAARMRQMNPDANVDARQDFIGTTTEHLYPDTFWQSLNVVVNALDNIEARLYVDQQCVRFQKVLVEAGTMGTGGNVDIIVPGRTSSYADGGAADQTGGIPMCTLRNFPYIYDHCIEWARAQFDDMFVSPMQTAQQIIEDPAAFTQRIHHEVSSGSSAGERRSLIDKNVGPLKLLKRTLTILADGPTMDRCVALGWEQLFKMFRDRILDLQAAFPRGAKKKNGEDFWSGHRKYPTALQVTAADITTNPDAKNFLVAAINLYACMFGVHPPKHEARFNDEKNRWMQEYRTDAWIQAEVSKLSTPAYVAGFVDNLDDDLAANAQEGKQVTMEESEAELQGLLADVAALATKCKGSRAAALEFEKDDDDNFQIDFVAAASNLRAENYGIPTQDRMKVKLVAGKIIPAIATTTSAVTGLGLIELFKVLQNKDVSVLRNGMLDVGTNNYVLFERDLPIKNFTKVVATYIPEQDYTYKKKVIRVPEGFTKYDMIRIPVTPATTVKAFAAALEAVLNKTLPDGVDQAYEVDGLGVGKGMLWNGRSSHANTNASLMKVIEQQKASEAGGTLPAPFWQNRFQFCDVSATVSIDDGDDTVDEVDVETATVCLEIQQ

[3] = target: AMP-activated protein kinase, AMPK (Homo sapiens) (UniProt P54646+O43741+P54619+Q9UGJ0+Q9Y478+Q13131+Q9UGI9); assay: AMP-dependent Kinase enzyme assay. An in vitro enzyme assay that detects ADP turnover that is directly proportional to AMPK activity. This uses naive AMPK that is activated during the assay with MK-8722; assay type: functional; settings: 30 µM
[4] = target: Sialic acid-binding Ig-like lectin 9 (Homo sapiens) (UniProt Q9Y336); assay: Hs-Siglec9 ALPHAscreen SOP 20170721; settings: 10 µM
Sialic acid-binding Ig-like lectin 9 (Homo sapiens), sequence (Q9Y336 whole entry): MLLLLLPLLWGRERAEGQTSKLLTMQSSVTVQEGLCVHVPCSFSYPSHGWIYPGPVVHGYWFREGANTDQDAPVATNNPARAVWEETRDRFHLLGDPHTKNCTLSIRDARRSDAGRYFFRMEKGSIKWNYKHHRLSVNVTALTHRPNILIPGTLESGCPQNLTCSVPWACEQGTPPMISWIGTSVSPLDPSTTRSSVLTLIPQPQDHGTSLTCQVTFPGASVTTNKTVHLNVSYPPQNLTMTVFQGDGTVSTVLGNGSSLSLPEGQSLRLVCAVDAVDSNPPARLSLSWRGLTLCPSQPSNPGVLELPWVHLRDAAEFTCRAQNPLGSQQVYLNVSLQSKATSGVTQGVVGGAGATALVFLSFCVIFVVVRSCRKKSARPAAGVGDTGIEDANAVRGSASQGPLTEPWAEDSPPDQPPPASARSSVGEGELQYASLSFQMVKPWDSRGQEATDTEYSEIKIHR

Trypanosoma cruzi = assay: Trypanosoma cruzi phosphomannomutase and mannose-1-phosphate guanylyltransferase assay; assay type: functional; settings: 10 µM
[5] = target: T2, Arginase-2, mitochondrial (Homo sapiens) (UniProt P78540); assay: in vitro enzyme assay to detect the production of urea directly proportional to the activity of Arginase II; assay type: functional; settings: 33.3 µM; further: in the data most compounds retested in dose-response had high values
T2 sequence (whole entry): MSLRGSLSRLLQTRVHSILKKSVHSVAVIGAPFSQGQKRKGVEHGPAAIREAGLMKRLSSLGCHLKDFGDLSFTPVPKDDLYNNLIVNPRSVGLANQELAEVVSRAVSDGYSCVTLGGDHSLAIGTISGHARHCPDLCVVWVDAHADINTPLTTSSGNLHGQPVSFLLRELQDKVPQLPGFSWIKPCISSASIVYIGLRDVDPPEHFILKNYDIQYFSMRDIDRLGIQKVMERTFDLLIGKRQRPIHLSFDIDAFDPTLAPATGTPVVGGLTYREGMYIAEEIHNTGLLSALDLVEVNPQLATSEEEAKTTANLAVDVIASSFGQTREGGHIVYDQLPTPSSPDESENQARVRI

[6] = target: T3, Proteasome subunit beta (Trypanosoma cruzi) (UniProt O96673); assay: Trypanosoma cruzi proteasome chymotrypsin-like activity (TcProtChymo) assay.; further: in the data most compounds retested in dose-response had high values; assay type: functional; settings: 9.37 µM
T3 sequence (whole entry): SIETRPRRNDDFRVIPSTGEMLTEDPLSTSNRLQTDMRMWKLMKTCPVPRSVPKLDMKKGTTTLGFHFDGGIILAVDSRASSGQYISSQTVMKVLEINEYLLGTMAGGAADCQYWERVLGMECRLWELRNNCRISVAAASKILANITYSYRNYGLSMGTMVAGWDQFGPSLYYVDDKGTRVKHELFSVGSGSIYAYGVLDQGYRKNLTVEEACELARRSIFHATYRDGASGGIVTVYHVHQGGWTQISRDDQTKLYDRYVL

Homo sapiens = species on record: Homo sapiens; assay: To identify inhibition of the IFN signalling (Jak-Stat) pathway via expression of an eGFP reporter gene under the control of an IFN-stimulated response element (ISRE) containing MxA promoter.; assay type: functional; settings: 30 µM
[7] = target: T4, Tyrosyl-tRNA synthetase, putative (Trypanosoma cruzi (strain CL Brener)) (UniProt Q4DSP6); assay: Trypanosoma cruzi tyrosyl tRNA synthetase (TcYRS) _High Tyrosine SOP; assay type: functional; settings: 30 µM; further: in the data most compounds retested in dose-response had high values
T4 sequence (whole entry): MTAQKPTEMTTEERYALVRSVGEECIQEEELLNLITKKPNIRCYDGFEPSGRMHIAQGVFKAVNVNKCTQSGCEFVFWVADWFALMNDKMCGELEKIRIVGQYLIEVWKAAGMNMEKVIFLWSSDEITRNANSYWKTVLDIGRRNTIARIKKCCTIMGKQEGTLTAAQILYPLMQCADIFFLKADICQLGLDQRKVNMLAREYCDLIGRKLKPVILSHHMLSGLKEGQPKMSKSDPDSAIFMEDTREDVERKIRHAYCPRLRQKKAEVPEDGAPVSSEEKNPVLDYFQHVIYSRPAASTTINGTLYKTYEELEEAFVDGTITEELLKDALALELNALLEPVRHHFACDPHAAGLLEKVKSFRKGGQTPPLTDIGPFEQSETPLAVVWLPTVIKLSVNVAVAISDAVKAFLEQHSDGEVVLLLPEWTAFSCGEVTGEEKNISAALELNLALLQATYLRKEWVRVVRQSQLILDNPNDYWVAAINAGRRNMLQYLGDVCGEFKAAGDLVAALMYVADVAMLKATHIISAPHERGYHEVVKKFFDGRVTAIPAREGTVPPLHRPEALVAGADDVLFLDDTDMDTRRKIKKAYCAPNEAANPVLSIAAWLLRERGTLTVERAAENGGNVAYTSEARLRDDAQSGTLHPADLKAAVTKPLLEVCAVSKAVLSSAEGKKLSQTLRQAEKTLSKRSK

[8] = target: T4, Tyrosyl-tRNA synthetase, putative (Trypanosoma cruzi (strain CL Brener)); assay: Trypanosoma cruzi tyrosyl tRNA synthetase (TcYRS) SOP; assay type: functional; settings: 30 µM
[9] = target: Chromo domain-containing protein 1 (Saccharomyces cerevisiae (strain ATCC 204508 / S288c) (Baker's yeast)) (UniProt P32657); assay: ScCHD-1 Enzyme Inhibition Assay; assay type: functional; settings: 30 µM; further: in the data most compounds retested in dose-response had high values
Chromo domain-containing protein 1 (Saccharomyces cerevisiae (strain ATCC 204508 / S288c) (Baker's yeast)), sequence (P32657 whole entry, the tested form may be a part): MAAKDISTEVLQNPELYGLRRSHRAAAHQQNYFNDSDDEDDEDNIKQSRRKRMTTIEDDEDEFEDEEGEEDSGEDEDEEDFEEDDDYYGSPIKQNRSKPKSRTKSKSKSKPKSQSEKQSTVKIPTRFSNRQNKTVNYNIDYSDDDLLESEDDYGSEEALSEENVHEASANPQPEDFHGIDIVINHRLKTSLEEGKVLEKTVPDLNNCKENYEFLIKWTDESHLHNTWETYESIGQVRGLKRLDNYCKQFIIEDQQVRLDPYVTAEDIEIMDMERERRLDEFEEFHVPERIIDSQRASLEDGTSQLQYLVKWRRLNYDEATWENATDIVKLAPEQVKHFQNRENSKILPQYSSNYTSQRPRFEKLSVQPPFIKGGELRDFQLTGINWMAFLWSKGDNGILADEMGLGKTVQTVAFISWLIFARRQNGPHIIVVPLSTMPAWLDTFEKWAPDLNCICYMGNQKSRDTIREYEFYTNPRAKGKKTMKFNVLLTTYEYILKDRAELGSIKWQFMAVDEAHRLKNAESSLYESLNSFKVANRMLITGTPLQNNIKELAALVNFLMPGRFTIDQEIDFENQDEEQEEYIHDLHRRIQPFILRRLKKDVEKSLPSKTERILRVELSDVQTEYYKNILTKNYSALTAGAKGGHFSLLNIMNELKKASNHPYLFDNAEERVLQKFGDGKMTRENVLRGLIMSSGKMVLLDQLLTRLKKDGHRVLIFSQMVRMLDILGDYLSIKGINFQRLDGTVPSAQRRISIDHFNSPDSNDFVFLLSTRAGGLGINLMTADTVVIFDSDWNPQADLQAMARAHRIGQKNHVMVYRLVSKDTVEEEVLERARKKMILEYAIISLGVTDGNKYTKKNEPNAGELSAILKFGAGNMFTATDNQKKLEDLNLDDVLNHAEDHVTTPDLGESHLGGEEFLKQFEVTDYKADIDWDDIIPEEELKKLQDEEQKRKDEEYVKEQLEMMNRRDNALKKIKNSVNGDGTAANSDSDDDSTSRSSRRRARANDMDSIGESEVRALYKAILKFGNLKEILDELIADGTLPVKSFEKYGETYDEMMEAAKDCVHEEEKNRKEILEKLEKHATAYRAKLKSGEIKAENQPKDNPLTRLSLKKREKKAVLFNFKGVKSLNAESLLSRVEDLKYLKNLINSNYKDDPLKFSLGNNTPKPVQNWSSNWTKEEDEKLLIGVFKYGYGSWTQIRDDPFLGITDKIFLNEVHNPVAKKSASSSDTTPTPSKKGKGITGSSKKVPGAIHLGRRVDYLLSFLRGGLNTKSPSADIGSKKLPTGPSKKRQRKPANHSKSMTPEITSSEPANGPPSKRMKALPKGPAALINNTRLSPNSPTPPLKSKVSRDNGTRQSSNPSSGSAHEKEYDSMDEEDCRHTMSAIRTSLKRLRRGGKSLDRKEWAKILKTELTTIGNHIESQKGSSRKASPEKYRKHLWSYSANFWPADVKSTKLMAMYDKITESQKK

Protein translocase subunit SecA (Escherichia coli (strain K12)), sequence (P10408 whole entry): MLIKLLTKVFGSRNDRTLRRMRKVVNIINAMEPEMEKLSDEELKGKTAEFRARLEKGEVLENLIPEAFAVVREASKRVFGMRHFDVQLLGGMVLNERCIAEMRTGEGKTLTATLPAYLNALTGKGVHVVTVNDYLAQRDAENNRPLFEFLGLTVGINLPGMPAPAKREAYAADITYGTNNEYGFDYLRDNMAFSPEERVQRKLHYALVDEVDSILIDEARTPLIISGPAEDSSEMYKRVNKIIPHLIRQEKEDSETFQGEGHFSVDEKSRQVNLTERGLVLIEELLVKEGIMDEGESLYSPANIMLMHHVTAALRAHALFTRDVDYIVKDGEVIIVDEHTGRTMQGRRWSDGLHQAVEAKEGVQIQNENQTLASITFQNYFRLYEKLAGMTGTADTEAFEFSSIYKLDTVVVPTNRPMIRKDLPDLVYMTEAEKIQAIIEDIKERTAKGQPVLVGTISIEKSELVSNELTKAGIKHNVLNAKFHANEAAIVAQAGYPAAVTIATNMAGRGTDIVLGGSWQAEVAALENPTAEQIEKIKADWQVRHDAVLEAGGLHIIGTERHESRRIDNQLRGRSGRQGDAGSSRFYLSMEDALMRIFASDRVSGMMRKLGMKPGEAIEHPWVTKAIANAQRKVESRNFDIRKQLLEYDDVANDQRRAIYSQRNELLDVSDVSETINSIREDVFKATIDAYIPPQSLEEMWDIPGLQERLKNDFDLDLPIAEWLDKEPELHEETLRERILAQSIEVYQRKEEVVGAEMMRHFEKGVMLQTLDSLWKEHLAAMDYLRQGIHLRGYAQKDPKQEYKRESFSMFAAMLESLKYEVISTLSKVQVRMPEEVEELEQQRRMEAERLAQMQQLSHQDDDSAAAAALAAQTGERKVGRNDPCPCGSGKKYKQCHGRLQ

Row | SMILES | Percent Effect [1] | Percent Effect [2] | Percent Effect [3] | Percent Effect [4] | Percent Effect (Trypanosoma cruzi) | Percent Effect [5] | Percent Effect [6] | Percent Effect (Homo sapiens) | Percent Effect [7] | Percent Effect [8] | Percent Effect [9]
1 | COCCC(=O)N1CC2(CCN(Cc3ccoc3)C2)C1 | -1.14% | 13.3% | 3.09% | -10.1% | -6.69% | 5.36% | 17.7% | 9.94% | 4.25% | 1.28% | -1.88%
2 | CNc1nc(C)c(C(=O)N2CCCCC2CN2CCCCCC2)s1 (stereo unspecified) | -4.61% | 21.3% | -1.92% | 0.892% | 3.74% | -1.63% | 8.72% | -1.85% | 11.7% | 19.2% | -9.37%
3 | N#Cc1ncn(CCC(=O)Nc2ccc(Cl)cc2F)n1 | 1.65% | 8.22% | -0.288% | 4.01% | 1.39% | -1.6% | 18.4% | 30.7% | 11.5% | 21% | -1.18%
4 | CN(C(=O)C1CSCN1S(=O)(=O)c1ccc(F)cc1)C1CC1 (stereo unspecified) | -6.46% | 0% | -0.918% | 1.18% | -5.57% | -2.73% | 6.27% | -19.6% | 3.23% | 11.1% | 0.714%
5 | Cc1cc(C)n(CCCNC(=O)[C@@H](C)NC(=O)OC(C)(C)C)n1 | -6.34% | 7.89% | 8.18% | 0.0654% | 7.5% | -4.73% | 13.3% | 5.91% | 3.19% | 10.4% | -1.9%
6 | Cc1cc(C)n(CC(=O)N2CCC(c3nc(C)no3)CC2)n1 | -2.79% | 9.72% | 3.9% | -0.831% | 2.43% | 3.09% | 9.3% | -22.2% | 3.16% | 5.13% | -4.51%
